Shown are actives, neighbours in structure and some others; about 3.5% of the full set was active somewhere.
MITF inh: MITF inhibitors, primary screen, biochemical, AlphaScreen, human | Microphthalmia-associated transcription factor (Homo sapiens), O75030 | AlphaScreen MITF homodimerization, bead proximity signal | inhibition, % at 2.6 µM | actives 0.91% (n = 650,000) | AID 1259374, 2018; in the data active = inhibition above about 50%;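 also: 0% = vehicle wells with protein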
GPR151 activ: activators of human GPR151, primary screen, cell-based, PathHunter beta-arrestin, luminescence | G-protein coupled receptor 151 (Homo sapiens), Q8TDV0 | PathHunter beta-arrestin GPR151 cells | activation, % at 11.2 µM | actives 1% (n = 650,000) | AID 1508602, 2020; in the data active = activation above about 4.9%;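 also: 0% = median of compound wells and 100% = cells with positive control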
FBW7 act: FBW7 E3 ligase activators, primary screen, biochemical, AlphaScreen, human; AlphaScreen FBW7–phospho-cyclin E peptide binding, activator screen; normalized activity (activation), % at 26.1 µM; actives 0.13% (n = 650,000); in the data active = normalized activity above about 1.9%;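 also: purified mutant Fbw7 with reduced substrate affinity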
TEAD-YAP inh: TEAD-YAP interaction inhibition, primary screen, TEAD-YAP interaction inhibitor project, luminescence, HEK-TIYL cells. TEAD-Gal4/YAP UAS-luciferase luminescence. inhibition, % at 9.12 µM. actives 1.4% (n = 640,000). AID 1259422, 2018; in the data active = inhibition above about 32%;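 also: 0% = median of test compound wells and 100% = reference inhibitor wells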
GPR151 conf act: GPR151 activators, triplicate retest, confirmation, cell-based, PathHunter beta-arrestin, luminescence; shares compounds with GPR151 activ; GPR151 PathHunter beta-arrestin cells, 90 min; % of EA-reagent control over plate median; activation, % at 11.2 µM; 6,700 tested, under 10 active; AID 1508609, 2020;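 active = mean percent activation across replicates above the confirmation screen cutoff of 4.91%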
GPR119 counter: GPR119 activators in beta-arrestin cells, counter-screen for GPR151 activator project, cell-based, PathHunter beta-arrestin, luminescence, triplicate | shares compounds with GPR151 activ | 90 min; 0 = compound-well median, 100 = enzyme-acceptor control | activation, % at 11.2 µM | actives 0.3% (n = 6,700) | AID 1508611, 2020;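 active = mean percent activation in the counterscreen above 29.09%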;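 also: counterscreen on off-target GPR119 to flag nonselective hits from the GPR151 activator screen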
Starred values were filed as active, the others as inactive; x = no result given; ! = a repeat was not active.

SMILES | MITF inh | GPR151 activ | FBW7 act | TEAD-YAP inh | GPR151 conf act | GPR119 counter
CC(C)C(=O)NCCc1nc2ccccc2n1Cc1ccccc1 | 8 | 0 | 0 | -4 | x | x
COc1ccc(-c2nc3ncnc(Nc4ccc(NC(C)=O)cc4)c3[nH]2)cn1 | 22 | 0 | 0 | 12 | x | x
Nc1cccc(-c2nc3ncnc(NCc4ccccc4)c3[nH]2)c1 | 15 | -1 | 0 | 1 | x | x
Cc1ccc(-c2cc(C(F)(F)F)n3ncc(C(=O)OC(C)C)c3n2)cc1 | -5 | 5.4* | 0 | 9 | 0 | 13
O=C(Cn1c(=O)n(-c2ccccc2)c(=O)c2oc3ccccc3c21)N1CCCCC1 | 5 | 5.1* | 0 | -6 | -1 | -3
CCCn1c(=O)c(C(=O)NNC(=O)c2ccccc2Br)c(O)c2ccccc21 | 4 | 0 | 1 | 3 | x | x
CCOC(=O)c1c(C(=O)OCC)c(C)n(NC(=O)CNc2ccc(Cl)cc2)c1C | 2 | 3 | 0 | 28 | x | x
CCCCC[C@H](O)/C=C/C1=C(CCCCCCC(=O)O)C(=O)CC1 | 3 | 5.6*! | 0 | -11 | 1 | -4
COc1ccccc1-c1cc(C(=O)NCCCN2CCOCC2)c2ccccc2n1 | -3 | 0 | 0 | -2 | x | x
COc1ccccc1N(CC(=O)N(C)C)S(C)(=O)=O | 16 | 6.1* | 0 | 8 | 1 | 17
CC[n+]1c(/C=C/N(C)c2ccccc2)oc(-c2ccccc2)c1-c1ccccc1 | 2 | 5.7* | 0 | 92* | 1 | 18
O=C(Nc1ccccc1)c1cccc(N2CCN(c3ccccn3)CC2)n1 | -15 | 4 | 0 | -15 | x | x
NC(=O)C1CCN(C(c2ccc(Cl)cc2)c2nnnn2Cc2ccc(F)cc2)CC1 (centres undefined) | -2 | 1 | 0 | 9 | x | x
Cc1noc(-c2ccc(NC(=O)C(C)(C)C)cc2)n1 | 11 | -3 | 0 | 21 | x | x
CC(C)(C)n1nnnc1C(c1cccnc1)N1CCN(c2ccccc2F)CC1 (centres undefined) | 3 | 8.4* | 0 | 5 | 0 | 10
COC(=O)c1cc(NS(=O)(=O)c2ccc3ccccc3c2)ccc1Cl | 1 | 5.0* | 0 | 3 | 0 | 4
COc1ccccc1N1CCN(C2CCCN(Cc3ccc4nonc4c3)C2)CC1 (centres undefined) | 0 | 8.0* | 0 | 14 | 1 | -4
CCOC(=S)SCC(=O)N(c1ccccc1)c1nccs1 | 6 | -1 | 0 | -15 | x | x
COc1ccccc1C1c2c(oc3ccc(C)cc3c2=O)C(=O)N1CCN1CCOCC1 (centres undefined) | -9 | 13* | 0 | 3 | 1 | 7
O=C1N[C@H](CO)C(=O)N2C[C@@H](NCc3nc(-c4ccc(F)cc4)cs3)C[C@@H]12 | -1 | 7.7* | 0 | 11 | 0 | 10
CCCOC(=O)c1cccc(NC(=O)COc2ccc(Br)cc2)c1 | 15 | 1 | 0 | -18 | x | x
O=C1C(=O)N(c2ncccn2)C(c2ccc([N+](=O)[O-])cc2)/C1=C(\O)c1ccc(Cl)cc1 (centres undefined) | 14 | 1 | 0 | 6 | x | x
O=C1c2cccc3c([N+](=O)[O-])ccc(c23)C(=O)N1CCc1ccccc1 | 14 | 6.9* | 0 | 4 | 0 | 1
CN(C)CCCNc1ccc(S(N)(=O)=O)cc1[N+](=O)[O-] | 8 | 5.7* | 1 | 2 | 0 | 3
COc1ccc(CNc2c(C)c(C)nc3ncnn23)cc1 | 12 | 1 | 0 | 26 | x | x
Cc1ccc(Oc2ccc(NC(=O)C3CCCCC3C(=O)O)cc2)cc1 (centres undefined) | 5 | -1 | 0 | 0 | x | x
Cc1ccc(CN2C(=O)CSc3ccc(NC(=O)Nc4nc(C)cc(C)n4)cc32)cc1 | 3 | 7.4* | 0 | -15 | 0 | -1
Nc1c(-c2ccccc2)c(-c2ccccc2)nn1Cc1ccccc1 | 11 | 6.9* | 1 | -3 | 1 | 4
O=C(O)COc1ccc(C2C3=C(CCCC3=O)OC3=C2C(=O)CCC3)cc1 | 2 | 6.2* | 0 | 0 | 1 | 0
